GLP1R ag: agonists of human GLP-1 receptor | Potency, µM (doses to about 45.6 µM), for the others: at the highest dose activation, actives largely listed as activators | HEK293 GLP-1R CRE-luciferase, luminescence, 4-6 h; cells express a hypersensitive GLP-1R form | P43220 | hit rate 0.007% among 380,000; also: % of control where 0% means no effect
Target sequence (P43220 whole entry, looked up): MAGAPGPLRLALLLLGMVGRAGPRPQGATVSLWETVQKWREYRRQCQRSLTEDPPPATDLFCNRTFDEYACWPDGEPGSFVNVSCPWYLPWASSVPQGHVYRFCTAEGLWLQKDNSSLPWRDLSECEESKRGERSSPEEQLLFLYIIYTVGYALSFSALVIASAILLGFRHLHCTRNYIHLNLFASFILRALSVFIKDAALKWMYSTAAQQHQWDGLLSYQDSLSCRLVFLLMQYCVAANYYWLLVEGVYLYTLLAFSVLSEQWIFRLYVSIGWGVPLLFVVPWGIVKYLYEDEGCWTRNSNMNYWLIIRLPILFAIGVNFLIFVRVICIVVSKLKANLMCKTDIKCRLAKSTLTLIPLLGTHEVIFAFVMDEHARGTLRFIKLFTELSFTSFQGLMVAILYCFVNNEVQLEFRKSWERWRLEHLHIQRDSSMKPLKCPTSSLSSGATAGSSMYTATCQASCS
GLP1R cytotox: cytotoxicity counter-screen for GLP-1 receptor inverse agonists. HEK293 cAMP-luciferase reporter cells, luminescence, 24 h. Potency, µM (top dose mostly 38.3 µM), for the others: top-dose activity change, negative = inhibition, actives largely listed as inhibitors. hit rate 0.13% among 410,000;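 also: loss of luciferase light is scored as toxicity; % is scaled to controls: 0 for no effect and ±100 for the full control effect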
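Here, cytotoxicity is scored as loss of luminescence. The MLSMR collection was tested on cells seeded in medium containing 10% Nu serum, with a 24 hr compound exposure preceded by 12 hours of culture.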
BRCA1 expr act: BRCA1 expression activation. MCF7-BRCA1-FFLuc reporter, luminescence, 48 h; response scale: scaled: vehicle 0%, 10 µM genistein 100%. Potency, µM (series often up to 46.1 µM), without a hit: at the highest dose activation, hits mostly activators. hit rate 1.1% among 380,000. AID 624202; also: nearly all actives have a fitted effect of over 80% in size
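Luminescence from a BRCA1-driven firefly luciferase in MCF7 cells was read after 48 h compound exposure at 37 C. Data normalized against DMSO and a 10microM genistein activation control, then curve-fitted across the titration.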
GLP1R inv ag: acts as inverse agonist at human GLP-1 receptor | P43220 | HEK293 GLP-1R CRE-luciferase, luminescence, 24 h; GLP-1R form is constitutively active | Potency, µM (top dose mostly 38.3 µM), for the others: at the highest dose activity change, negative = inhibition, usual class: inhibitors | hit rate 1.6% among 410,000 | AID 624417; also: % is scaled to controls: 0 for no effect and ±100 for the full control effect; nearly all actives have a fitted effect of over 55% in size
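Cells are plated, allowed 12 hours at 37 deg C, then treated with compounds for 24 hr before luciferase detection reagent is added and luminescence is read after 12 min at room temperature. The HEK293 line carries constitutively active GLP-1R with a cAMP-responsive reporter.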
Starred values were filed as active, the others as inactive; i = inactive; ? = inconclusive; . = no result shown; [ ] = remark or other dose. A selection: hits, their analogues and other compounds. The true share with any hit is near 2.6%. Calls follow the shape of the dose curve; as a rule, active = well fitted curve in the direction sought with a large enough effect; inconclusive = small, poorly fitted or top-dose-only effect, or another doubt; inactive = no such curve, though single readings can be large; an effect the other way counts as inactive or inconclusive. Potency is read from the fitted curve at half-maximal effect.

SMILES | GLP1R ag | GLP1R cytotox | BRCA1 expr act | GLP1R inv ag
COCC(=O)Nc1ccc2c(c1)OCC(=O)N2Cc1ccccc1F | -1% | -22% | -8% | 2%
CC1(C)CCCC2(C)C(OCCO)=CC(=O)C=C12 (centres undefined) | 0% | 5% | 3% | -4%
OC(c1ccc(F)cc1)c1nc(-c2cc3ccccc3o2)cs1 (centres undefined) | 23% | -17% | 1.8µM* | ?
CN(CC(=O)Nc1cccc(F)c1)C(=O)CCNC(=O)c1ccc(Br)cc1 | 10% | 3% | 49% | -22%
COC(=O)c1ccc(NC(=O)CC2C(=O)N(c3cccc(OC)c3)C(=O)N2Cc2ccco2)cc1 (centres undefined) | . | 2% | . | 11%
CCn1c2ccccc2c2cc(CN3CCN(Cc4cc(OC)c(O)c(OC)c4)CC3)ccc21 | . | -1% | . | 11µM*
O=C(O)c1ccc(-n2ncc3c2/C(=C/c2cccc([N+](=O)[O-])c2)CC3)cc1 | -3% | 0% | 6.3µM* | 63%
O=[N+]([O-])c1cc(C=NN2CCCCCC2)ccc1Cl | 3% | 6% | 2.8µM* | ?
CCOc1ccccc1CNC(=O)C1CCN(S(=O)(=O)c2cccc3nonc23)CC1 | . | 5% | . | -1%
COc1ccccc1CNC(=O)C1(NC(=O)Nc2ccc(C)cc2)CCCCC1 | -8% | -7% | -12% | 8.9µM*
COc1ccc(S(=O)(=O)N(CC(=O)Nc2ccc(Br)cc2)Cc2ccccc2)cc1 | . | -1% | . | -24%
CCc1ccc(-c2cc(C)no2)cc1S(=O)(=O)N1CCCN(Cc2ccc(F)cc2)C1 | -5% | -24% | -52% | 2.5µM*
CCOC(=O)c1ccc(CN(Cc2ccc(F)cc2)S(=O)(=O)c2ccc(F)c(C(=O)Nc3ccc(Cl)cc3F)c2)cc1 | . | -7% | . | 8%
COc1cccc(CN(C)C(=O)c2cc(-c3cccs3)nc3ccccc23)c1 | 3% | ? | -43% | 6.3µM*
CC(=O)NC1=C(Nc2ccc(N(C)C)cc2)C(=O)c2ccccc2C1=O | -1% | ? | -3% | 4µM*
CN1CCN(c2ccc(S(=O)(=O)N3CCCCC3)cc2NC(=O)/C=C/c2ccc(Cl)c([N+](=O)[O-])c2)CC1 | -5% | 10µM* | -85% | ?
CCOC(=O)c1cnc2ccc(OC)cc2c1Nc1ccc(OCc2ccccc2Cl)cc1 | . | -1% | . | ?
O=C1CCN(Cc2nc(-c3ccc(Cl)cc3)no2)CCN1 | 0% | -1% | 4% | 4.5µM*
CCOC(=O)Cc1csc(NC(=O)CSc2nnnn2-c2ccc(C)cc2C)n1 | -2% | -19% | -6% | 6.3µM*
c1ccc(OCc2cc(-c3ccccc3)no2)cc1 | 2% | -7% | 5µM* | ?
O=C(Cc1ccccc1)Nc1sc2c(c1C(=O)Nc1ccc(Br)cc1)CCCC2 | . | 7% | -12% | 5%
O=C(Nc1nnc(C(F)(F)F)s1)c1ccc(Br)s1 | -3% | ? | -11% | -18%
O=C1C[C@H]2[C@H](CO)[C@@H](OC(=O)c3ccc(-c4ccccc4)cc3)C[C@H]2O1 | 20% | -24% | 13µM* | ?
O=[N+]([O-])c1ccc(COc2ccc(CN3CCOCC3)cc2)cc1 | 7% | -4% | ? | ?
OCCN(CCO)CC(O)COc1ccc(Br)cc1 (centres undefined) | -6% | 3% | 33% | ?
SMILES | GLP1R ag | GLP1R cytotox | BRCA1 expr act | GLP1R inv ag
Fc1ccc(Oc2nc(-c3ccccn3)nc3ccccc23)cc1 | 12% | ? | -37% | 2.8µM*
NCCCCC(NC(=O)C1CCCN1C(=O)C1CSSCC(N)C(=O)NC(Cc2ccccc2)C(=O)NC(Cc2ccccc2)C(=O)NC(CCC(N)=O)C(=O)NC(CC(N)=O)C(=O)N1)C(=O)NCC(N)=O (centres undefined) | 0% | . | . | .
Cc1nn(Cc2ccc(Cl)cc2Cl)c(C)c1NC(=O)NC12CC3CC(CC(C3)C1)C2 | -11% | -25% | -60% | 5µM*
CCOC(=O)c1[nH]c2c(c1Cc1ccccc1)C(=O)CC(c1ccccc1)C2 (centres undefined) | . | -13% | . | 11µM*
COc1ccccc1NC(=O)N(Cc1ccco1)Cc1cc2c(C)ccc(C)c2[nH]c1=O | -11% | 5% | 17% | -26%
Cc1nc(SCC(=O)N2CCN(c3ccccc3)CC2)n[nH]1 | 4% | 5% | -1% | -4%
O=C(NCC(c1cccs1)S(=O)(=O)c1cccs1)c1ccc(Cl)cc1 (centres undefined) | . | -10% | . | 0%
